The supplement of paper PMC9262897, “Low-cost anti-mycobacterial drug discovery using engineered E. coli” (Nature Communications, 2022)
Counter-ions that a name gives are not always drawn. ± gives the standard deviation of the averaged measurements.

Experiments:
Assay in all cases: growth (OD600 after 10 h); higher = more growth (less inhibition)
[1] = tested on: E. coli TESEC Alr+ wild-type control; conditions: compound 0.1 mM; raw OD600 reference: median of DMSO wells 0.241, cell-free background 0.041
Method: (§1)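 TESEC Mtb Alr E. coli, or the Alr+ wild-type control, in 384-well plates with Prestwick library compounds at 0.1 mM and 1% DMSO, across arabinose induction levels of 1E3 to 1E7 nM. Growth is read as OD600 after 10 h at 37 °C in triplicate biological replicates.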

E. coli TESEC Mtb Alr [2] = conditions: compound 0.1 mM
Method: as §1

E. coli TESEC Mtb Asd = conditions: compound 0.1 mM
Method: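 TESEC E. coli strains in which the native enzyme is deleted and replaced by arabinose-inducible Mtb Asd, DapB, CysH or TrpD, each grown in its selective medium. Strains were screened against the Prestwick library at 0.1 mM and 1% DMSO in 384-well format at low and high arabinose induction. Growth is read as OD600 after 10 h in triplicate.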

E. coli TESEC Mtb Alr [3] = conditions: compound 0.1 mM; remark: listed apart in the source
Method: (§2)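 TESEC Mtb Alr E. coli (ΔaraC ΔtolC ΔentC Δalr ΔdadX, arabinose-inducible Mtb Alr) or the Alr+ wild-type control strain, grown in defined M9-fructose medium without D-alanine in 96-well plates with Prestwick library compounds at 0.1 mM and 1% DMSO. Low Alr induction is 0.1 µM arabinose and high induction is 10 mM arabinose.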

[4] = tested on: E. coli TESEC Alr+ wild-type control; conditions: compound 0.1 mM; raw OD600 reference: median of DMSO wells 0.49, cell-free background 0.052
Method: as §2

[5] = arabinose 1000 nM, raw OD600 reference: median of DMSO wells 0.294, cell-free background 0.041
[6] = arabinose 10000 nM, raw OD600 reference: median of DMSO wells 0.264, cell-free background 0.041
[7] = arabinose 100000 nM, raw OD600 reference: median of DMSO wells 0.201, cell-free background 0.041
[8] = arabinose 1000000 nM, raw OD600 reference: median of DMSO wells 0.193, cell-free background 0.041
[9] = arabinose 10000000 nM, raw OD600 reference: median of DMSO wells 0.146, cell-free background 0.041
[10] = arabinose induction (level): High, raw OD600 reference: median of DMSO wells 0.331, cell-free background 0.041
[11] = arabinose induction (level): Low, raw OD600 reference: median of DMSO wells 0.417, cell-free background 0.041
[12] = arabinose 100 nM, raw OD600 reference: median of DMSO wells 0.413, cell-free background 0.052
[13] = arabinose 10000000 nM, raw OD600 reference: median of DMSO wells […], cell-free background 0.052

SMILES | growth [1] | growth (E. coli TESEC Mtb Alr [2]; [5]) | growth (E. coli TESEC Mtb Alr [2]; [6]) | growth (E. coli TESEC Mtb Alr [2]; [7]) | growth (E. coli TESEC Mtb Alr [2]; [8]) | growth (E. coli TESEC Mtb Alr [2]; [9]) | growth (E. coli TESEC Mtb Asd; [10]) | growth (E. coli TESEC Mtb Asd; [11]) | growth (E. coli TESEC Mtb Alr [3]; [12]) | growth (E. coli TESEC Mtb Alr [3]; [13]) | growth [4]
CC[N+](CC)(CC(=O)Nc1c(C)cccc1C)Cc1ccccc1 [Denatonium benzoate] | 0.216 ± 0.0039 | 0.27 ± 0.0093 | 0.254 ± 0.006 | 0.182 ± 0.034 | 0.173 ± 0.014 | 0.132 ± 0.0092 | 0.401 ± 0.018 | 0.46 ± 0.0089 | 0.402 ± 0.018 | 0.338 ± 0.02 | –
Cc1cccc(CN2CCN(C(c3ccccc3)c3ccc(Cl)cc3)CC2)c1 (stereo unspecified) [Meclozine dihydrochloride] | 0.278 ± 0.0073 | 0.279 ± 0.011 | 0.302 ± 0.006 | 0.174 ± 0.023 | 0.129 ± 0.0042 | 0.185 ± 0.0054 | 0.207 ± 0.024 | 0.242 ± 0.0061 | 0.428 ± 0.031 | 0.143 ± 0.0093 | –
C=Cc1c(C)c2cc3nc(cc4[nH]c(cc5nc(cc1[nH]2)C(C)=C5CCC(=O)O)c(CCC(=O)OC)c4C)[C@@]1(C)C3=CC=C(C(=O)OC)C1C(=O)OC.C=Cc1c(C)c2cc3nc(cc4[nH]c(cc5nc(cc1[nH]2)C(C)=C5CCC(=O)OC)c(CCC(=O)O)c4C)[C@@]1(C)C3=CC=C(C(=O)OC)C1C(=O)OC (stereo partly specified) [Verteporfin] | 0.313 ± 0.011 | 0.356 ± 0.011 | 0.289 ± 0.0059 | 0.443 ± 0.0078 | 0.179 ± 0.0041 | 0.218 ± 0.0072 | 0.329 ± 0.016 | 0.432 ± 0.0089 | 0.556 ± 0.057 | 0.439 ± 0.021 | –
CCN1CCCC1CNC(=O)c1cc(S(N)(=O)=O)ccc1OC (stereo unspecified) [Sulpiride] | 0.2503 ± 0.0019 | 0.291 ± 0.012 | 0.248 ± 0.0039 | 0.198 ± 0.02 | 0.174 ± 0.0021 | 0.147 ± 0.0072 | 0.309 ± 0.099 | 0.423 ± 0.023 | 0.419 ± 0.0074 | 0.35 ± 0.017 | 0.525 ± 0.011
C#C[C@]1(O)CC[C@H]2[C@@H]3CCC4=Cc5oncc5C[C@]4(C)[C@H]3CC[C@@]21C [Danazol] | 0.154 ± 0.027 | 0.168 ± 0.026 | 0.174 ± 0.022 | 0.152 ± 0.012 | 0.125 ± 0.0017 | 0.152 ± 0.0057 | 0.295 ± 0.075 | 0.277 ± 0.022 | 0.4015 ± 0.0024 | 0.309 ± 0.026 | –
N=C(N)NCc1cccc(I)c1 [Iobenguane sulfate] | 0.231 ± 0.005 | 0.289 ± 0.0045 | 0.267 ± 0.0098 | 0.238 ± 0.029 | 0.202 ± 0.012 | 0.149 ± 0.011 | 0.29 ± 0.018 | 0.425 ± 0.056 | 0.409 ± 0.016 | 0.384 ± 0.013 | –
C[C@H](CS)C(=O)N1CCC[C@H]1C(=O)O [Captopril] | 0.259 ± 0.003 | 0.291 ± 0.019 | 0.253 ± 0.012 | 0.198 ± 0.027 | 0.176 ± 0.0095 | 0.148 ± 0.011 | 0.358 ± 0.044 | 0.399 ± 0.027 | 0.41 ± 0.0091 | 0.382 ± 0.021 | –
Cc1cccc(C)c1NC(=O)CN1CCN(CCCC(c2ccc(F)cc2)c2ccc(F)cc2)CC1 [Lidoflazine] | 0.239 ± 0.0079 | 0.311 ± 0.0035 | 0.263 ± 0.0048 | 0.223 ± 0.018 | 0.174 ± 0.0022 | 0.163 ± 0.0025 | 0.333 ± 0.059 | 0.361 ± 0.11 | 0.4122 ± 0.0027 | 0.379 ± 0.012 | –
O=C(O)c1cc(/N=N/c2ccc(S(=O)(=O)Nc3ccccn3)cc2)ccc1O [Sulfasalazine] | 0.274 ± 0.0048 | 0.308 ± 0.0065 | 0.254 ± 0.0054 | 0.193 ± 0.018 | 0.169 ± 0.011 | 0.131 ± 0.0032 | 0.314 ± 0.065 | 0.363 ± 0.054 | 0.431 ± 0.0053 | 0.349 ± 0.017 | –
C#C[C@]1(OC(C)=O)CC[C@H]2[C@@H]3CCC4=CC(=NO)CC[C@@H]4[C@H]3CC[C@@]21CC (mixture of isomers) [Norgestimate] | 0.134 ± 0.0062 | 0.123 ± 0.0052 | 0.0585 ± 0.0036 | 0.136 ± 0.0049 | 0.0563 ± 0.0053 | 0.111 ± 0.0098 | 0.0829 ± 0.015 | 0.0714 ± 0.019 | 0.263 ± 0.013 | 0.0794 ± 0.012 | –
CCCC(CCC)C(=O)O [Valproic acid] | 0.241 ± 0.0026 | 0.293 ± 0.0086 | 0.2722 ± 0.00032 | 0.22 ± 0.02 | 0.22 ± 0.0036 | 0.137 ± 0.0016 | 0.416 ± 0.018 | 0.404 ± 0.047 | 0.41 ± 0.01 | 0.358 ± 0.022 | –
O=C1OCCN1/N=C/c1ccc([N+](=O)[O-])o1 [Furazolidone] | 0.0406 ± 0.0001 | 0.041 ± 0.00078 | 0.04053 ± 0.00021 | 0.0418 ± 0.00065 | 0.03987 ± 0.00012 | 0.0412 ± 0.0008 | 0.056 ± 0.0037 | 0.0561 ± 0.0034 | 0.0572 ± 0.0027 | 0.05093 ± 0.00032 | –
CCCCC(CC)CN1CN(CC(CC)CCCC)CC(C)(N)C1 (stereo unspecified) [Hexetidine] | 0.219 ± 0.015 | 0.259 ± 0.0085 | 0.309 ± 0.0098 | 0.228 ± 0.039 | 0.161 ± 0.014 | 0.187 ± 0.0073 | 0.309 ± 0.022 | 0.373 ± 0.059 | 0.173 ± 0.21 | 0.0486 ± 0.0013 | –
O=C(Nc1ccc([N+](=O)[O-])cc1Cl)c1cc(Cl)ccc1O [Niclosamide] | 0.0431 ± 0.00067 | 0.0406 ± 0.001 | 0.0492 ± 0.0021 | 0.0408 ± 0.0001 | 0.03973 ± 0.00035 | 0.0404 ± 0.00042 | 0.0715 ± 0.017 | 0.225 ± 0.037 | 0.0618 ± 0.0064 | 0.0616 ± 0.00076 | –
CO[C@@H]1[C@@H](OC(N)=O)[C@@H](O)[C@H](Oc2ccc3c(O)c(NC(=O)c4ccc(O)c(CC=C(C)C)c4)c(=O)oc3c2C)OC1(C)C [Novobiocin sodium salt] | 0.0431 ± 0.00086 | 0.0437 ± 0.0029 | 0.0409 ± 0.0007 | 0.0461 ± 0.0025 | 0.0415 ± 0.00082 | 0.0423 ± 0.00026 | 0.0533 ± 0.0015 | 0.0535 ± 0.0063 | 0.0617 ± 0.0036 | 0.052 ± 0.0006 | –
CCC(=O)O[C@]1(C(=O)SCF)[C@H](C)C[C@H]2[C@@H]3C[C@H](F)C4=CC(=O)C=C[C@]4(C)[C@@]3(F)[C@@H](O)C[C@@]21C [Fluticasone propionate] | 0.233 ± 0.0036 | 0.29 ± 0.013 | 0.274 ± 0.021 | 0.21 ± 0.012 | 0.201 ± 0.013 | 0.149 ± 0.0044 | 0.258 ± 0.058 | 0.36 ± 0.046 | 0.453 ± 0.01 | 0.381 ± 0.034 | –
O=c1oc2ccccc2c(O)c1Cc1c(O)c2ccccc2oc1=O [Dicumarol] | 0.178 ± 0.001 | 0.159 ± 0.0018 | 0.1609 ± 0.0012 | 0.149 ± 0.0042 | 0.0997 ± 0.0013 | 0.126 ± 0.0032 | 0.289 ± 0.049 | 0.262 ± 0.049 | 0.128 ± 0.022 | 0.0655 ± 0.0074 | –
COC(=O)Nc1nc2cc(Sc3ccccc3)ccc2[nH]1 [Fenbendazole] | 0.233 ± 0.0041 | 0.273 ± 0.022 | 0.273 ± 0.012 | 0.189 ± 0.012 | 0.195 ± 0.057 | 0.144 ± 0.0032 | 0.382 ± 0.11 | 0.434 ± 0.018 | 0.421 ± 0.0066 | 0.352 ± 0.025 | –
CC1=C(C(=O)O)N2C(=O)[C@@H](NC(=O)[C@H](N)c3ccc(O)cc3)[C@H]2SC1 [Cefadroxil] | 0.255 ± 0.012 | 0.2848 ± 0.0015 | 0.274 ± 0.011 | 0.217 ± 0.011 | 0.199 ± 0.002 | 0.137 ± 0.0042 | 0.294 ± 0.035 | 0.444 ± 0.13 | 0.427 ± 0.012 | 0.326 ± 0.011 | –
